# Screens as filed in PubChem.
# Abeta rescue: qHTS for compounds that reverse cellular toxicity of Amyloid beta (A-beta) peptide in yeast: Primary Screen; yeast expressing A-beta42, growth rescue, OD600, 48 h; response scale: 0% DMSO, 100% iron-clioquinol control; AID 1347071, 2019; 0.063% of 410,000 active; Potency, µM (titrated, usually from 46.1 µM), hits mostly activators; also: nearly all actives have a fitted effect of over 55% in size
#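 Growth rescue measured by 600 nm absorbance after 48 h yeast culture at 30 C with compound. Values normalized between DMSO and an equimolar ferric chloride plus clioquinol control.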
# TDP-43 yeast inh: qHTS of TDP-43 Inhibitors | AID 652104, 2013 | TDP-43 expressing yeast growth rescue, BacTiter-Glo, 24 h | Potency, µM (doses to about 46.1 µM), for the others: at the top dose growth rescue (activation), usual class: activators | 1.8% of 410,000 active; also: % of control where 0% means no effect; nearly all actives have a fitted effect of over 50% in size
#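 Growth rescue of TDP-43-toxic yeast measured as ATP luminescence (BacTiter-Glo). Cells grown to mid-log in raffinose, induced in galactose at OD600=0.02, exposed to compound 24 hr at 30 deg C.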
# aSyn yeast inh: qHTS of alpha-syn Inhibitors; Yeast expressing alpha-synuclein, growth rescue, BacTiter-Glo, 24 h; Potency, µM (doses to about 46.1 µM), for the others: top-dose growth rescue (activation), usual class: activators; 0.14% of 370,000 active; also: % of control where 0% means no effect; nearly all actives have a fitted effect of over 65% in size
#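 Readout is rescue of growth in alpha-synuclein-expressing yeast, so inhibitors of toxicity appear as activators. Growth after 24 hr at 30 deg C in galactose medium is quantified by luminescence.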
# FUS yeast rescue: qHTS for Suppressors of FUS Proteinopathy: Primary screen using FUS-linked yeast assay; S. cerevisiae FUS-expressing, growth rescue, OD600, 24 h; Potency, µM (highest dose often 76.6 µM), actives largely listed as activators; 0.24% of 390,000 active;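 also: plate controls were DMSO vehicle for no effect and reference control for full effect; nearly all actives have a fitted effect of over 55% in size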
#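 Cultures pregrown in 2.5% raffinose medium are shifted to minimal medium containing 2% galactose to express toxic FUS. Compounds are tested at several concentrations. After 24hr at 30C, growth is quantified at 600 nm absorbance.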
# ClpP mod: qHTS Assay for Activators of ClpP; 1.9% of 340,000 active; purified B. subtilis ClpP, FRET peptide cleavage, 20 min; AID 651965, 2013; Potency, µM (top dose mostly 57.5 µM), for inactives: at the top dose activity change, negative = active; active = well fitted falling curve with a large enough effect; inconclusive = small, poorly fitted or top-dose-only effect; inactive = no such curve, though single readings can be large or run the other way; also: the source files actives as falling curves though it sought activators and does not explain the sign; nearly all actives have a fitted effect of over 65% in size
# Target sequence (P80244 whole entry, looked up): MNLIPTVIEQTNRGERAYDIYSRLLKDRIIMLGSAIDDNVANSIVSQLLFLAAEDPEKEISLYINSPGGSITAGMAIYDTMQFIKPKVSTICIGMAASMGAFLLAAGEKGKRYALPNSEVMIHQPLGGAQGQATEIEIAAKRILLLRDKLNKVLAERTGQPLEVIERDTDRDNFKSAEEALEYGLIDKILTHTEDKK
#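 FRET quenching reversal measured ClpP activation: 10 microg/mL B. subtilis ClpP at pH 8 with the FRET-FV decapeptide, read at 430 nm after 320 nm excitation. The 20-min minus 0-min signal was scaled between DMSO/no-enzyme wells and ADEP (5.8 microM final).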
# Mm-Cpn inhibitor: Inhibitors of TCP-1 ring complex (TRiC) of Methanococcus maripaludis (MmCpn): qHTS; Chaperonin Mm-Cpn (Methanococcus maripaludis); purified Mm-Cpn ATPase, ADP Transcreener TR-FRET; Potency, µM (highest dose often 76.9 µM), for inactives: at the top dose activity, negative = inhibition, usual class: inhibitors; 0.031% of 330,000 active; AID 504842, 2011; also: % is scaled to controls: 0 for no effect and ±100 for the full control effect; nearly all actives have a fitted effect of over 80% in size
#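 Compound-treated chaperonin, 25 nM final, turns over 10 uM ATP at 37°C for 30 min following a 10 min preincubation; ADP generated competes with ADP-d2 for Eu-cryptate antibody, lowering FRET.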
# * marks the source's active call; other numbers are inactive results; i = inactive; ? = inconclusive; . = no result shown; [ ] = another dose, or the depositor's remark. Rows were chosen to be rich in hits. Some 3.6% of all compounds tested hit in one or more screens of this group. Unless noted, calls follow the shape of the dose curve; as a rule, active = well fitted curve in the direction sought with a large enough effect; inconclusive = small, poorly fitted or top-dose-only effect, or another doubt; inactive = no such curve, though single readings can be large; an effect the other way counts as inactive or inconclusive. Potency is read from the fitted curve at half-maximal effect.
SMILES,Abeta rescue,TDP-43 yeast inh,aSyn yeast inh,FUS yeast rescue,ClpP mod,Mm-Cpn inhibitor
CC(C)OCCCn1c(SCC(=O)Nc2ccc(F)cc2)nc2c(sc3ccccc32)c1=O,i,-14%,.,i,-5%,.
N#Cc1ccccc1OCC(=O)Nc1ccc2c(c1)OCCCO2,i,13µM*,17%,i,.,2%
O=C(CCc1nc(-c2cccs2)no1)Nc1cccc([N+](=O)[O-])c1,i,?,.,i,4%,.
Cc1ccc(-c2csc3ncn(Cc4ccc(C(=O)O)cc4)c(=O)c23)cc1C,i,20µM*,?,i,-3%,-1%
O=c1c2ccccc2nc(N2CCN(c3cccc(Cl)c3)CC2)n1-c1ccccc1,i,14%,.,?,-4%,.
CN(Cc1ccccc1)C(=O)CSc1c2c(nc3ccc(Cl)cc13)CCCC2,i,20µM*,.,?,-5%,.
Cc1cc(C(=O)OCC(=O)N2CCN(C(=O)c3ccco3)CC2)c(C)n1-c1ccc(F)cc1,i,-5%,-5%,i,1%,1%
CCCn1nc(Oc2nc(SC)nc(N(C)C)n2)ccc1=O,i,-8%,-7%,i,25µM*,0%
CC1(C(=O)NCCc2ccccc2)Cc2c(-c3ccc4c(c3)OCO4)ccnc2O1 (stereo not given),i,21%,-1%,i,4%,.
COc1ccc(-c2cc(-c3cccs3)c(C#N)c(SCC(=O)NCc3ccccc3OC)n2)cc1,i,18%,6%,i,40µM*,-3%
CCCN(CC(=O)Nc1cc(Cl)cc(Cl)c1)CC(=O)Nc1ccc(F)c(F)c1F,?,28µM*,3%,i,-4%,5%
Cc1ccc(-n2ncc(C(=O)NCc3ccco3)c2C2CCN(C(=O)OC(C)(C)C)CC2)c(C)c1,?,7%,.,i,-3%,.
CCCN(CCC)c1ccc(/C=C/c2sc3ccccc3[n+]2CCCCI)cc1,.,.,-64%,.,2%,.
Cc1ccc2nc(-c3ccc(NC(=O)COC(=O)c4ccc([N+](=O)[O-])o4)cc3)sc2c1,i,15%,4%,i,28µM*,-3%
Cc1nc2ccc([N+](=O)[O-])cc2c(=O)n1Cc1ccc(Cl)cc1,i,?,-1%,i,1%,1%
O=C(N[C@H](Cc1ccc(Cl)cc1)C(=O)O)OCC1c2ccccc2-c2ccccc21,i,-14%,1%,i,2%,-1%
COc1ccccc1C(=O)Nc1ccc(C(=O)OCc2cc(=O)n3ccsc3n2)cc1,i,7%,.,i,-1%,.
CN(C(=O)c1ccccc1OCc1ccc(Cl)cc1)c1ccccc1,i,-5%,1%,i,1%,1%
N=c1c(C(=O)NCc2ccccc2)cc2c(=O)n3ccccc3nc2n1CCCN1CCOCC1,i,0%,0%,i,3.2µM*,-2%
CCN(CC)c1ccc(C=Nn2c(C)nnc2C)cc1,.,.,.,i,.,.
CCN1CCn2c3c(c4cc(Cl)ccc42)CCCC31 (stereo not given),i,4%,4%,i,16µM*,0%
Cc1cc(N2CCCCC2)n2ncc(-c3ccc(Cl)cc3)c2n1,i,14µM*,-8%,11µM*,32µM*,1%
CC1=C(C(=O)OC2CCCCCC2)C(c2c(F)cccc2Cl)CC(=O)N1 (stereo not given),i,11µM*,.,i,0%,.
CCOc1ccccc1N1CCN(C(=O)/C=C/c2cccc([N+](=O)[O-])c2)CC1,i,14µM*,13%,i,-2%,1%
COc1cccc2cc(-c3nc(-c4ccccc4)c(C)s3)c(=O)oc12,.,.,-7%,.,-4%,.
COc1ccc(OCc2cc(=O)c3ccc4c(c3o2)C=CC(C)(C)O4)cc1OC,i,35µM*,-3%,i,-1%,0%
N#Cc1c(N)nc(SCC(=O)OCc2ccccc2)c(C#N)c1-c1ccco1,i,29%,1%,i,-30%,-8%
